Laboratory results from PubChem BioAssay.
For part of these data: Measured potencies and affinities stand elsewhere. Activity calls are given as the source filed them. Unless noted, the rule behind the calls is not given here.

Tests used:
[1] = antimalarial activity against Dd2 strain (AID 2302;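 active = growth inhibition above 50% at the single 2 µM test dose, taken to imply half-maximal potency below 2 µM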;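 note: 0% = DMSO untreated growth and 100% = chloroquine plus artemisinin killed control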); details: P. falciparum Dd2 in RBCs, LDH growth readout, 72 h; at 2 µM; active compounds read high
[2] = human hepatoma cell viability loss – ATP luminescence, cytotoxicity control for P. falciparum antimalarial project, primary screen (AID 2303;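 active = inhibition above 50%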;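 note: 0% = DMSO wells and 100% = digitonin-killed cells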); details: HepG2 viability, 24-48 h, at 10 µM, active compounds read high
[3] = target: L-lactate dehydrogenase (Plasmodium falciparum (isolate CDC / Honduras)) (UniProt Q27743); assay: PfLDH activity inhibition – cell lysate, 3D7 strain, counter-screen for P. falciparum growth inhibition project (AID 2304);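 note: 0% = vehicle and 100% = reference inhibitor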; details: P. falciparum 3D7 crude extract, LDH APAD/NBT absorbance; at 2 µM; active compounds read high
L-lactate dehydrogenase (Plasmodium falciparum (isolate CDC / Honduras)), sequence (Q27743 whole entry, looked up): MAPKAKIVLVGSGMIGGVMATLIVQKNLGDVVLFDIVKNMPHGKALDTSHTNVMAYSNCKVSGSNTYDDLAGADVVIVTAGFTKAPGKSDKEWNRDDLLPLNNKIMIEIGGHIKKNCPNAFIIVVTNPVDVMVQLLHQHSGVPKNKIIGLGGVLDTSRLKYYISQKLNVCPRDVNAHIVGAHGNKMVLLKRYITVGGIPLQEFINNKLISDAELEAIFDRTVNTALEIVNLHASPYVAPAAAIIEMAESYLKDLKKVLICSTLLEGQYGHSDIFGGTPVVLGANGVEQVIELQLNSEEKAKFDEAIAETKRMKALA

[4] = inhibition of 3D7 malaria parasite growth – strain 3D7 (AID 2306);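 note: 0% = DMSO wells and 100% = chloroquine plus artemisinin control wells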; details: P. falciparum 3D7 erythrocytic growth, LDH absorbance, 72 h; at 2 µM; active compounds read high
[5] = target: Calcium-dependent protein kinase 1 (Plasmodium falciparum (isolate 3D7)) (UniProt P62344); assay: PfCDPK1 kinase inhibitors, biochemical, TCAMS library (AID 1159585; cut-off not given, nearly all actives have IC50 up to about 0.98 µM;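 note: inhibitors leave more ATP so luminescence rises with inhibition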); details: recombinant PfCDPK1, Kinase-Glo ATP depletion luminescence
Calcium-dependent protein kinase 1 (Plasmodium falciparum (isolate 3D7)), sequence (P62344 whole entry, looked up): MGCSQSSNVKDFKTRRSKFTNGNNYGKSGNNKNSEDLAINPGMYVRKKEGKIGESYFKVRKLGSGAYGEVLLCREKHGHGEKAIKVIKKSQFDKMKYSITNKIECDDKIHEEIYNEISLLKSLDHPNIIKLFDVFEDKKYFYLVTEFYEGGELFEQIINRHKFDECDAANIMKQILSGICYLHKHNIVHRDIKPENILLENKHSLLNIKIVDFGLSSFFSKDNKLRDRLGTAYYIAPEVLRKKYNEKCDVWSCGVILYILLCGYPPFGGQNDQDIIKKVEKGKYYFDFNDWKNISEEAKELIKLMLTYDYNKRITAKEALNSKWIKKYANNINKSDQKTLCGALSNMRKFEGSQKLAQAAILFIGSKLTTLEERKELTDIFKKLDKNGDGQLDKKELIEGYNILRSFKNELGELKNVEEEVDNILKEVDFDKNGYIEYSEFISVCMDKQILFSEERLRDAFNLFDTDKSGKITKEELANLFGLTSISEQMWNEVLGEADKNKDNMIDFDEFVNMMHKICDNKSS

[6] = target: Plasmodium falciparum protein kinase 6 (PK6, PF3D7_1337100) (UniProt Q8IDW1); assay: PfPK6 kinase inhibitors, biochemical, TCAMS library (AID 1159586); details: recombinant PfPK6, Kinase-Glo ATP depletion luminescence
Plasmodium falciparum protein kinase 6 (PK6, PF3D7_1337100), sequence (Q8IDW1 1-305): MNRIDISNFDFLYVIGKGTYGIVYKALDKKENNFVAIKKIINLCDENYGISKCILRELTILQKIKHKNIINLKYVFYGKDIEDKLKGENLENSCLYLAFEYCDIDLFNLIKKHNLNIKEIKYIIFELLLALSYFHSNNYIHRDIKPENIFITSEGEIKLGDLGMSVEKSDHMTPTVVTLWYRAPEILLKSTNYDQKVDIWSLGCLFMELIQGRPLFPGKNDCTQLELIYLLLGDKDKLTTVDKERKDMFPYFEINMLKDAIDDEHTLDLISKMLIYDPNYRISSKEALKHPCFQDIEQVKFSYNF

[7] = target: Protein kinase 7 (PK7), Plasmodium falciparum 3D7 (PF3D7_0213400) (UniProt Q7YTF7); assay: inhibition of Plasmodium PK7 catalytic activity – biochemical, TCAMS antimalarial set, Kinase-Glo luminescence (AID 1159587); details: recombinant PfPK7, Kinase-Glo ATP depletion luminescence
Protein kinase 7 (PK7), Plasmodium falciparum 3D7 (PF3D7_0213400), sequence (Q7YTF7 1-343): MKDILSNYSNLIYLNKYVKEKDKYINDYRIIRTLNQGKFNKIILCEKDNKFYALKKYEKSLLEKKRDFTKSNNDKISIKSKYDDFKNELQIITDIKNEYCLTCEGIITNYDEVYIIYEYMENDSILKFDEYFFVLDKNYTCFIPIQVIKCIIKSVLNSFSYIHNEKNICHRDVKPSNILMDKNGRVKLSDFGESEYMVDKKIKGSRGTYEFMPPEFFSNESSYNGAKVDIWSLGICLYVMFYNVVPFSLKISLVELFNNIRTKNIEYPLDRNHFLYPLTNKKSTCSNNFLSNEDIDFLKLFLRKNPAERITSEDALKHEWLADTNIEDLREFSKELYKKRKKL

[8] = target: Calcium-dependent protein kinase 4 (Plasmodium falciparum (isolate 3D7)) (UniProt Q8IBS5); assay: PfCDPK4 kinase inhibitors, biochemical, TCAMS library (AID 1159588; cut-off not given, nearly all actives have IC50 up to about 0.91 µM); details: recombinant PfCDPK4, Kinase-Glo ATP depletion luminescence
Calcium-dependent protein kinase 4 (Plasmodium falciparum (isolate 3D7)), sequence (Q8IBS5 whole entry, looked up): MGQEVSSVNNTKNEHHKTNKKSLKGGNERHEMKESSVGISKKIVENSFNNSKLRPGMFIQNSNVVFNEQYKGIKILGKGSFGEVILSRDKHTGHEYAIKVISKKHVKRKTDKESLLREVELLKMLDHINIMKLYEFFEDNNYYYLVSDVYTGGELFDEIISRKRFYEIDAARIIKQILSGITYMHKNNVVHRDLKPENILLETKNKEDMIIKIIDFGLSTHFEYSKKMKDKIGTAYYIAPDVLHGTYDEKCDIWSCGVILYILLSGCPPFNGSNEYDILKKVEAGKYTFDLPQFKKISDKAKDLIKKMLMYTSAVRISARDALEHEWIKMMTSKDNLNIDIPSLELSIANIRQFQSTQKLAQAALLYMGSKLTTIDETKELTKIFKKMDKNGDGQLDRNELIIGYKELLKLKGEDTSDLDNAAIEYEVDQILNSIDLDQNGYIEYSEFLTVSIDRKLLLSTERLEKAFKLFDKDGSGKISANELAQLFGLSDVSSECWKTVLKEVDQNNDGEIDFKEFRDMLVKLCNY

CC1CN(c2cc(=O)n(Cc3cccc(NC(=O)Nc4ccc(-c5ccccc5)cc4)c3)cn2)CC(C)N1 (centres undefined)
active: growth inhibition [1] 63% | growth inhibition [4] 101%
inactive: inhibition [2] 2% | inhibition [3] -2% | outcome [5] | outcome [6] | outcome [7] | outcome [8]

CN1CCCc2cc(NC(=O)C=Cc3ccc(-c4ccc(F)cc4F)o3)ccc2C1
active: growth inhibition [4] 90%
inactive: growth inhibition [1] 27% | inhibition [2] 5% | inhibition [3] 4% | outcome [5] | outcome [6] | outcome [7] | outcome [8]

CC1CCCN1Cc1cccc(-c2ccc(C(=O)NCCOc3ccccc3)s2)c1 (centres undefined)
active: growth inhibition [4] 83%
inactive: growth inhibition [1] 0% | inhibition [2] 26% | inhibition [3] -3% | outcome [5] | outcome [6] | outcome [7] | outcome [8]
